# Laboratory results from PubChem BioAssay (NCI).
# Compounds without any hit were thinned out: in the full panel of roughly 83,000, 20% have a hit.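 Plates (96-well) were seeded with cells, treated with compound at one concentration, and incubated for 48 hours before percent growth was determined.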 Unmarked numbers belong to inactive results. Calls of active or inactive are those of the source.
# System: SK-MEL-2 melanoma
# Assay: NCI-60 one-dose screen, 48 h (100 = growth as untreated, 0 = no growth, -100 = all killed)
# Settings: 10 µM unless noted
# Description: Growth inhibition of the SK-MEL-2 human tumor cell line is measured as a screen for anti-cancer activity. Cells are grown in 96 well plates and exposed to the test compound for 48 hours. Compounds are tested at a single concentration, which is 10^-5 M for most compounds. The reported endpoint is percent growth (GI% or GIPRCNT), where numbers from 0 - 100% represent growth inhibition, and numbers from -100% - 0 represent cell death. For example, a value of 40 represents 60% growth inhibition. A value of 0 means no net growth occurred over the course of the experiment. A value of -40 indicates 40% of cells at the beginning of the experiment died by the end of the experiment. A value of -100 means all cells are dead at the end of the experiment.
# NCI-60 Human Tumor Cell Lines Screen was performed using the standard one-dose NCI protocol, which is described in more detail at https://dtp.cancer.gov/discovery_development/nci-60/default.htm.
# Compounds with GIPRCNT values below 10 were considered active. Activity score was based on GIPRCNT using the following formula: […]
# Score is 0 for GIPRCNT values of 100 or above, 50 for GIPRCNT values of 0, and 100 for GIPRCNT values of -100.
row,Compound,growth
1,c1cc(C2CCCCC2)ccc1-c1cnc2nonc2n1,8.16% (active)
2,COc1ccc(-c2conc2-n2nc(-c3ccccc3)nc2-c2ccccc2)cc1,103%
3,CN(C)c1ccc(C2(Cl)c3ccccc3N(C)c3ccccc32)cc1,61.2%
4,COc1cc2ncnc(Nc3ccc(S(=O)(=O)Nc4cc(C)on4)cc3)c2cc1OCCCN1CCN(c2ccc([N+](=O)[O-])cc2)CC1,109%
5,COc1ccccc1CNCCCN1C(=O)c2ccc3c4c(ccc(c24)C1=O)C(=O)N(CCCCNCCCN)C3=O,-46.1% (active)
6,c1ccc(CCn2cccc2)nc1,101%
7,COc1ccc(-n2nc(C(=O)Nc3ccc(F)cc3)nc2-c2cc(OC)c(OC)c(OC)c2)cc1,102%
8,COc1cccc(/C=N\Nc2ccc([N+](=O)[O-])cn2)c1O,77.1%
9,CN(C)CCNC(=O)n1cc(-c2ccncc2)c(-c2cc(O)cc(Cl)c2)n1,96.3%
10,Cn1c(=O)c2c(nc(N/N=C/c3ccccc3Cl)n2C)n(C)c1=O,81.6%
11,CCCCCc1c(C)[nH]c(/C=C2\N=C(c3ccc[nH]3)C=C2Oc2ccc(OC)cc2)c1C,-74.4% [100 µM] (active)
12,Cc1ccccc1Nc1n[nH]c(Cc2ccccc2)n1,83.8%
13,COc1cc(/C=C/c2cc(/C=C/c3ccc(O)c(OC)c3)n(C(=O)Nc3ccc(F)c(Cl)c3)n2)ccc1O,-25% (active)
14,Cc1cc(N)cc(C)c1-c1c(Br)cc(N)cc1Br,26.6%
15,COc1cc(C2CC(c3ccc(Cl)cc3)=NN2C=O)ccc1Oc1ccnc2cc(Cl)ccc12 (stereo not given),86.7%
16,Cc1ccncc1NC=O,108%
17,OC(CCCCCCCCC(O)CN1CCc2ccccc2C1)CN1CCc2ccccc2C1 (stereo not given),111%
18,C=C(c1ccc(C(=O)NCCCn2ccnc2)cc1)c1cc2c(cc1C)C(C)(C)CCC2(C)C,55.9%
19,ClC1=NC(Cl)C(Cl)=N/C1=N\c1ncn[nH]1 (stereo not given),-5.62% (active)
20,CCn1c(Cc2ccccc2Nc2c(Cl)cccc2Cl)nnc1SCC(=O)Nc1ccccc1C(F)(F)F,79.9%

row,Compound,growth
1,CC(C)OC1OC(OC(C)C)C(OC(C)C)OC1OC(C)C (stereo not given),95.1%
2,CC(=O)Nc1ccc(/C=N/N2CCCCCC2)cc1,118%
3,O=C1NN(C(=O)c2ccccc2)C(c2ccc(Cl)c(Cl)c2)=C/C1=C\c1ccccc1[N+](=O)[O-],10.9% [6.75 µM]
4,COC(=O)c1ccc2c(c1)nc(-c1cc3ccccc3[nH]c1=O)n2-c1cc(C(C)(C)C)[nH]n1,55.9%
5,CCCCOC(=O)c1cc(O)c(O)c(O)c1,75%
6,CNC1=C([N+](=O)[O-])C(c2ccccc2O)C(C#N)=C(c2cccs2)O1 (stereo not given),74.2%
7,COc1ccc(-n2c(COc3ccc(F)cc3)n[nH]c2=S)cc1,33.1%
8,O=C(Nc1cccc(C2=NCCN2)c1)c1ccc(N=Nc2ccc(C(=O)Nc3cccc(C4=NCCN4)c3)cc2)cc1,56.6%
9,Cc1cc2nc(CN)[nH]c2cc1C,110%
10,Cc1ccc(NC(=O)c2sc3nc4c(cc3c2N)C(=O)CCC4)cc1Cl,112%
11,CS(=O)(=O)c1ccc(Cl)c([N+](=O)[O-])c1,99.8%
12,NC(N)=N/N=C/c1cccc(Cl)c1Cl,106%
13,CCOC(=O)C1OC2(CCCC2)OC1C(=O)OCC (stereo not given),94.9%
14,COc1cc(CN2CCC(N3CCCC3=O)c3ccccc32)cc(OC)c1OC (stereo not given),89.8%
15,CN1C(=O)N(C)C2C1NN=c1s/c(=C\c3ccc(C(F)(F)F)cc3)c(=O)n12 (stereo not given),47.7%
16,CCN(CC)Cc1cc(Nc2ccnc3ccc(OC)cc23)ccc1O,26.5%
17,C=C1C(=O)O[C@H]2[C@H]1CC/C(COC(=O)NCc1[nH]nc3ccccc13)=C\CC[C@@]1(C)O[C@@H]21,30.9%
18,CCCCCCCCN=C(NCCCCCCCC)SCc1cccc2ccccc12,-89.8% (active)
19,CCOC(=O)Cn1c(-c2nonc2NC(=O)c2ccccc2F)nc2ccccc21,78%
20,CC(C)c1nc2ccccc2n1CC(=O)N/N=C/c1cccc(O)c1,107%
